# Measured values from PubChem BioAssay AID1259343 (VanderVen Lab, College of Veterinary Medicine, Cornell …, 2017).
# Screen size: about 6,200 compounds; about 2,900 (47%) were called active. No stated cut-off is given here; in the data, active means inhibition above about 50%; inactive means the rest. So high a share suggests a set chosen from earlier hits. This is one part of the list.
# Assay: Mycobacterium tuberculosis growth inhibition, primary screen (AID 1259343)
# Details: inhibition: at 10 µM, active compounds read high; outcome: 10 uM
row,SMILES,inhibition
1,O=C(NCC(=O)N1CCCCC1)c1sc2ccccc2c1Cl,70.3% (active)
2,N#Cc1cccc(S(=O)(=O)Oc2ccccc2)c1,68.3% (active)
3,CCOc1ccc(NC(=O)N2CCC(CCc3ccc(C(F)(F)F)cc3)CC2)cc1,78.8% (active)
4,NC(=O)c1ccnc(N2CCN(Cc3ccc(Cl)c(Cl)c3)CC2)c1,89.4% (active)
5,CC(C)S(=O)(=O)c1ccc(C(=O)Nc2onc3c2CCC3)cc1,84.8% (active)
6,O=C(NCCc1ccccc1Cl)c1cccc2ccnn12,44.4% (inactive)
7,Cc1ccc2sc(NNC(=O)c3cc(=O)c4ccccc4o3)nc2c1C,72.2% (active)
8,NCC[C@H](O)C(=O)N[C@@H]1C[C@H](N)[C@@H](O[C@H]2O[C@H](CN)[C@@H](O)[C@H](O)[C@H]2O)[C@H](O)[C@H]1O[C@H]1O[C@H](CO)[C@@H](O)[C@H](N)[C@H]1O,98.7% (active)
9,COc1ccc2c([N+](=O)[O-])c(-n3nnc4ccccc43)[nH]c2c1,-24.2% (inactive)
10,O=C1NC(=S)SC1=Cc1c(F)cccc1Cl,83.6% (active)
11,CC(Cl)C(=O)N1CCC(Cc2ccc(C(F)(F)F)cc2)CC1 (stereo not given),90.3% (active)
12,Cc1cc(=O)[nH]c(-n2nc(C)cc2NC(=O)C(C)(C)Oc2ccc(Cl)cc2)n1,101% (active)
13,O=C(Nc1ncc(-c2ccccc2)s1)OCC(F)(F)F,0.3% (inactive)
14,CCn1ncc(CN2CCCC(C(=O)Nc3cccc(-c4cc5ccccc5[nH]4)c3)C2)c1C (stereo not given),24.9% (inactive)
15,O=C1c2ccccc2S(=O)(=O)N1c1ccc(Br)cc1,-53.1% (inactive)
16,CCN1CC(CN(C)C(=O)Nc2nc3ccccc3s2)Oc2ccccc21 (stereo not given),12.4% (inactive)
17,Nc1ccc2c(c1)Cc1ccccc1-2,0.14% (inactive)
18,Cc1nc(-c2ccc(NC(=O)C3CCOCC3)cc2)co1,88.5% (active)
19,O=S(=O)(c1ccc(Cl)cc1)c1nc(Nc2ccc(F)cc2F)sc1Cl,82.6% (active)
20,CCOc1cccc(OCCCOc2ccccc2C(C)=O)c1,92.5% (active)
21,O=C(CCc1nc2ccccc2s1)N1CCN(Cc2ccc(C(F)(F)F)cc2)CC1,88.1% (active)
22,CC(C)(C)OC(=O)NNC(=O)C=Cc1ccco1,-8.19% (inactive)

row,SMILES,inhibition
1,C#CCN(CC=C)Cc1nc(-c2ccc(OCC)cc2)oc1C,-15.4% (inactive)
2,Cc1ccc(C2=CCN(C(=O)CNC(=O)C3CCCCC3)CC2)cc1,93.1% (active)
3,Cc1ccccc1Cn1nc(-c2ccccc2)ccc1=O,-7.28% (inactive)
4,CC1(C)C2(Cl)C(Cl)C(Cl)C(Cl)(C(Cl)Cl)C1(Cl)C2Cl (stereo not given),65.2% (active)
5,O=C(/C=C(\O)c1ccccc1)c1ccccc1O,100% (active)
6,N#Cc1ccc(/C=C/C(=O)N2CCN(Cc3ccc(Br)s3)CC2)cc1,28.6% (inactive)
7,COc1ccc(Cl)cc1C(=O)Nc1cc(C)nn1-c1nc(C)cc(=O)[nH]1,101% (active)
8,CCc1cnc(-c2cccc(O)c2)nc1,87.9% (active)
9,CN(C1CCCCC1)S(=O)(=O)NC1COc2ccccc21 (stereo not given),37.8% (inactive)
10,O=C(Nc1ccccc1Cl)c1csc2c1CCCC2,50% (inactive)
11,C=Cc1ccc(CSc2nccn(-c3ccc(C)cc3)c2=O)cc1,95.7% (active)
12,CN(Cc1nc2c(s1)CCCC2)C(=O)Cc1ccccc1O,82.4% (active)
13,CN(Cc1ccc2nsnc2c1)Cc1nc(-c2ccc3c(c2)OCO3)no1,84.1% (active)
14,CC(C)CNc1nnnc2c1sc1nc(N3CCOCC3)c3c(c12)CCCC3,-4.41% (inactive)
15,Cc1cc(NC(=O)C(C)(C)CCl)n(-c2nc(C)c(C)c(=O)[nH]2)n1,101% (active)
16,O=c1c(Oc2ccc(F)cc2)coc2cc(O)ccc12,103% (active)
17,Nc1cc(S(=O)(=O)Nc2ccc(Br)cc2)ccc1Cl,30% (inactive)
18,CN(Cc1ccc(O)cc1)C(=O)C1=NOC(c2ccccc2)C1 (stereo not given),66.5% (active)
19,Cc1ccc(C)c2[nH]c(=O)c(CCNC(=S)NCCc3ccccc3)cc12,51.5% (active)
20,S=c1nc(-c2ccc(Br)cc2)[nH][nH]1,-31.4% (inactive)
21,Fc1ccc(NN=Cc2c[nH]c3ccccc23)c(F)c1,90.6% (active)
22,Cc1nc(-c2ccc(Cl)cc2)nc(N2CCNCC2)c1Cc1ccccc1,97.6% (active)

row,SMILES,inhibition
1,Fc1ccc(NN=Cc2ccc3c(c2)OCO3)c(F)c1,81.8% (active)
2,S=c1nnc2c3ccccc3[nH]c2n1CCc1ccccc1,18% (inactive)
3,CCCC1C=CCN1C(=O)c1cc(COc2ccc(C(C)=O)cc2)on1 (stereo not given),75.2% (active)
4,CCC(C)(C)NC(=O)COC(=O)c1ccc(-c2ccc(O)cc2)cc1,50.1% (active)
5,CC(C)Cc1nc(CN(C)Cc2ccc3c(c2)CCO3)no1,21.8% (inactive)
6,Cc1cc(C)[n+]2c(-c3ccccc3)csc2n1,80% (active)
7,CCOc1ccccc1NC(=O)Nc1ccc(Nc2cc(OC(C)C)nc(C)n2)cc1,14.6% (inactive)
8,Cc1cc(C)cc(-c2nnc(SCc3cc(C)on3)o2)c1,34.2% (inactive)
9,COc1cccc(CN2N=NC3C(=O)N(c4ccc(OC)c(Cl)c4)C(=O)C32)c1 (stereo not given),102% (active)
10,CC(=O)NCCC1CCN(c2nncc(-c3ccc(Cl)cc3)n2)CC1,38% (inactive)
11,Fc1ccc(Nc2nnc(-c3ccc(Br)s3)o2)c(F)c1,87.9% (active)
12,Cc1noc(-c2cccs2)c1C(=O)NCCOc1ccccc1,-3.83% (inactive)
13,Cc1ccc(Sc2ccc(C(=O)NC3CC3)cn2)cc1,11.2% (inactive)
14,COc1ccc(/C=N\NC(=O)c2ccncc2)c(C(=O)O)c1OC,42.2% (inactive)
15,CN1CC(C(=O)Nc2ccc3nc(C4CC4)oc3c2)CC1=O (stereo not given),-6.81% (inactive)
16,CCCCn1nc(C)c(C(=O)NCc2ccc(Cl)s2)c1Cl,-14.6% (inactive)
17,O=C(COc1ccc(Cl)cc1)N1CCC(c2nc(-c3ccc(Cl)cc3F)no2)CC1,64.9% (active)
18,N#CC1(NC(=O)COc2ccc(C(=O)c3ccc(F)cc3)cc2)CCCCC1,99.2% (active)
19,CCCCc1ccc(C(=O)O)nc1,40.9% (inactive)
20,Cc1ccc(-c2csc(N)n2)cc1,101% (active)
21,O=C(Nc1ccc(Cl)cc1)c1c(Cl)nsc1Cl,68.1% (active)
